The record followed here is ChEMBL document CHEMBL1961873, “Compounds: GSK PKIS; Assays: Nanosyn kinase panel” (2012).

Assay [1] deals with T1, Ephrin type-B receptor 2 (Homo sapiens) (UniProt P29323).
T1 sequence (whole entry): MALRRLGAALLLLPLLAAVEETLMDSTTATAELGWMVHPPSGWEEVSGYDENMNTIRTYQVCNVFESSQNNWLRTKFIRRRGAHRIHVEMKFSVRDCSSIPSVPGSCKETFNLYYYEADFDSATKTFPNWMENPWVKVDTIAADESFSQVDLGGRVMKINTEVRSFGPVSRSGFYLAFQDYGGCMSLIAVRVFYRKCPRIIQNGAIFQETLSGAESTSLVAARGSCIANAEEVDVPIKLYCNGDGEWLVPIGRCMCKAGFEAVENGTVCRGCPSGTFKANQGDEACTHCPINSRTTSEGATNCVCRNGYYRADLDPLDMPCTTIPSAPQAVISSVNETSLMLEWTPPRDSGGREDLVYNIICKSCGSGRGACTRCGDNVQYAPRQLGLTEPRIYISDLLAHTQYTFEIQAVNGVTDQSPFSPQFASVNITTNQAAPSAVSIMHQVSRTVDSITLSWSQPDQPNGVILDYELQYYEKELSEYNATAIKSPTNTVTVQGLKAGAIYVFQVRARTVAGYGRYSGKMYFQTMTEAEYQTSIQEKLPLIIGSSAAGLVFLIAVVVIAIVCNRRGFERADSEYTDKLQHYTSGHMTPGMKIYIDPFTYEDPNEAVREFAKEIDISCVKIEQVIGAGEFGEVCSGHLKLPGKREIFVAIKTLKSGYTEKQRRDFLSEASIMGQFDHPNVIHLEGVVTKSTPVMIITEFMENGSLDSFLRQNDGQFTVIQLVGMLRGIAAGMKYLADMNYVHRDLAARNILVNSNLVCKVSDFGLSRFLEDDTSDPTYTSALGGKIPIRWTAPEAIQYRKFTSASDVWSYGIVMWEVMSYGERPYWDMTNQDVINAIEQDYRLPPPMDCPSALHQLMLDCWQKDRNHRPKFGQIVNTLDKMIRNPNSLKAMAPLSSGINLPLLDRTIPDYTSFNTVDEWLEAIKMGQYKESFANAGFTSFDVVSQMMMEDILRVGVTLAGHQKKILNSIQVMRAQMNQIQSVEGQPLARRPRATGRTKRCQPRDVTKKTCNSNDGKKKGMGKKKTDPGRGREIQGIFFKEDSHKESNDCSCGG
The note with it: at 1 µM.

Assay [2] deals with T2, Ephrin type-B receptor 3 (Homo sapiens) (UniProt P54753).
T2 sequence (whole entry): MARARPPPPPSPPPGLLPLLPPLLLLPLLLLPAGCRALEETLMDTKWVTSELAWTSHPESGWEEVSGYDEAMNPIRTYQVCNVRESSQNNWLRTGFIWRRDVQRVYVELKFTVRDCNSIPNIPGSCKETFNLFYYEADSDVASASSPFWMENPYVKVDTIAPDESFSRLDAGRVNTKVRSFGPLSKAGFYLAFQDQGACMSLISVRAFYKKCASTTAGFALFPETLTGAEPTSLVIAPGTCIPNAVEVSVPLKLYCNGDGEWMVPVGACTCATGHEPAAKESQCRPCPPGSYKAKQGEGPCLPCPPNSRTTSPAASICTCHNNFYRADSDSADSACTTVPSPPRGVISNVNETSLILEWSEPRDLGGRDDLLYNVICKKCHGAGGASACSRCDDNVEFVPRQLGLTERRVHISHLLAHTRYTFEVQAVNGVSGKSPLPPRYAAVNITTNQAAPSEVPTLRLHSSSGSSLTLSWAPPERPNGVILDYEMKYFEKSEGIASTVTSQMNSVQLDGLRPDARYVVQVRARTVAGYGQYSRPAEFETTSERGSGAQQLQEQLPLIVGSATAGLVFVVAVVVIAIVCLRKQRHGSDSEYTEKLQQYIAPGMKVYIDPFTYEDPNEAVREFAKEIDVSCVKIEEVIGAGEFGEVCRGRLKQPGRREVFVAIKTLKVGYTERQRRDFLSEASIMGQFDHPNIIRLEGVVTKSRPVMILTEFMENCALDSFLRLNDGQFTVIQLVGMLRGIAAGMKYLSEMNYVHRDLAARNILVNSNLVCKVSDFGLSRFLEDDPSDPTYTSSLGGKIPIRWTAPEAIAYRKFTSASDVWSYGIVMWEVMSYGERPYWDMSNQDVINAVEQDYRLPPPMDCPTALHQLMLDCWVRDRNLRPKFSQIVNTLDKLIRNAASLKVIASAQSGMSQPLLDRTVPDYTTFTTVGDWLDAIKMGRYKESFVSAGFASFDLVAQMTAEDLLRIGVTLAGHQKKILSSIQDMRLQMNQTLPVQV
The note with it: at 0.1 µM.

The target of assay [3] is T2, Ephrin type-B receptor 3 (Homo sapiens). The note with it: at 1 µM.
Assay [4] addresses T3, Ephrin type-B receptor 4 (Homo sapiens) (UniProt P54760).
T3 sequence (whole entry): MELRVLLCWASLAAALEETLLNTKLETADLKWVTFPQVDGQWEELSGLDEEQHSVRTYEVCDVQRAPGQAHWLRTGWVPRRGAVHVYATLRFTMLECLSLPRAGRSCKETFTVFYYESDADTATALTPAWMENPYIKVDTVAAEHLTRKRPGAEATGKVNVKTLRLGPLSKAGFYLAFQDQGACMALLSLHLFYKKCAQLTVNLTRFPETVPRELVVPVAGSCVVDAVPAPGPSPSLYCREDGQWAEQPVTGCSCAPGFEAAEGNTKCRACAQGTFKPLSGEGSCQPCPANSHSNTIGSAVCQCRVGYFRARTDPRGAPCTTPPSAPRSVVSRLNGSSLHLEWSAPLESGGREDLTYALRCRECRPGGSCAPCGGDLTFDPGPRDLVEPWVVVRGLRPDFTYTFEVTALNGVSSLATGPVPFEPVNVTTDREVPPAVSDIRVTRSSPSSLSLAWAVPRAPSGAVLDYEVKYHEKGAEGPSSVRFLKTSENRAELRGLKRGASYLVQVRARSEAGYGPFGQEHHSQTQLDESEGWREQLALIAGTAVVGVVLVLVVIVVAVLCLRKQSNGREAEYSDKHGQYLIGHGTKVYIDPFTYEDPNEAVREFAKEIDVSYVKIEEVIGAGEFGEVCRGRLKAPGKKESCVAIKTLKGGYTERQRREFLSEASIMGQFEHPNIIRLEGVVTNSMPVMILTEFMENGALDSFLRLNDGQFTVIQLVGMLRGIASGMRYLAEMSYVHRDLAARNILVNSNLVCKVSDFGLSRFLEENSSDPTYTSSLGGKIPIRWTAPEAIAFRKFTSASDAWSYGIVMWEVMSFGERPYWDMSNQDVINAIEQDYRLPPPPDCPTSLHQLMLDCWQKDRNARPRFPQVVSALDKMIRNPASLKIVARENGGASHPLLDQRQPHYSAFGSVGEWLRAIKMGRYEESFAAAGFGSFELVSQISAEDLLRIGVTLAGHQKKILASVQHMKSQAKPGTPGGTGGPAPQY
The conditions noted are these: at 0.1 µM.

Assay [5] deals with T3, Ephrin type-B receptor 4 (Homo sapiens). The conditions noted are these: at 1 µM.
Assay [6] concerns the target Receptor tyrosine-protein kinase erbB-2 (Homo sapiens) (UniProt P04626). The note with it: at 0.1 µM.
Assay [7] has the same target. The conditions noted are these: at 1 µM.
The target in assay [8] is Receptor tyrosine-protein kinase erbB-4 (Homo sapiens) (UniProt Q15303). The note with it: at 0.1 µM.
Sequence of Receptor tyrosine-protein kinase erbB-4 (Homo sapiens) (Q15303 whole entry): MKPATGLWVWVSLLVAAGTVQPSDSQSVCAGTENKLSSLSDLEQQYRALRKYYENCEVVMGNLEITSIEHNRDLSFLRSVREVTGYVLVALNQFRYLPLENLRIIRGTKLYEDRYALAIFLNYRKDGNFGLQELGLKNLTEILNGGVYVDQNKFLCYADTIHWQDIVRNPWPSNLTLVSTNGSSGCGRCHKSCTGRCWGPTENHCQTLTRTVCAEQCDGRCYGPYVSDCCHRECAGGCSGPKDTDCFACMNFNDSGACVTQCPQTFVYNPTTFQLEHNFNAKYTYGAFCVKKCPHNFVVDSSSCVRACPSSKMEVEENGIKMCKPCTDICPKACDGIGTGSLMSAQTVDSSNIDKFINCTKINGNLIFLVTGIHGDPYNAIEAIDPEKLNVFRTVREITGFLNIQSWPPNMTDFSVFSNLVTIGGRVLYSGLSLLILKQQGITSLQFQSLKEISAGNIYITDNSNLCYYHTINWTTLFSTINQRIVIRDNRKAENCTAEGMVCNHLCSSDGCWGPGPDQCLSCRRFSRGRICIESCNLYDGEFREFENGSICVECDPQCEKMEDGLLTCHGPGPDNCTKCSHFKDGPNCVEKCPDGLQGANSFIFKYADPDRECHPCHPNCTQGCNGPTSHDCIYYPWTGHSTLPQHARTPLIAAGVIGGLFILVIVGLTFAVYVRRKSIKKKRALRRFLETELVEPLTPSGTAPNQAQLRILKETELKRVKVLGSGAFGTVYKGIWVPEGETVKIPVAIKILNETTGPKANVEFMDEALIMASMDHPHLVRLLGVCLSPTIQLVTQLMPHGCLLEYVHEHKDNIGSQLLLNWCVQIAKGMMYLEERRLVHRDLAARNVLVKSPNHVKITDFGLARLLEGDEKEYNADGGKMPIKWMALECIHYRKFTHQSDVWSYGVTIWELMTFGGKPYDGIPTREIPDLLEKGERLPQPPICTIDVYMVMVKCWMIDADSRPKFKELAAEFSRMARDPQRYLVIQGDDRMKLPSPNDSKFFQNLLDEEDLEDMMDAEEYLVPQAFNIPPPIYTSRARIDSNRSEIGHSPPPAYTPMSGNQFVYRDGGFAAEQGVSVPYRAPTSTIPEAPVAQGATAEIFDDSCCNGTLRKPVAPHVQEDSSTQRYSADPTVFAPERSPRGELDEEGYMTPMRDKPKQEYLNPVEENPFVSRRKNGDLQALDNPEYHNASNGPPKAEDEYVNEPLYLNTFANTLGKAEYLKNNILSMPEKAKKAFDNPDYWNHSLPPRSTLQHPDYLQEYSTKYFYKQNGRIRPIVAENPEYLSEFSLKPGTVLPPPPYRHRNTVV
Assay [9] has the same target. The note with it: at 1 µM.
Assay [10] has as its target Tyrosine-protein kinase Fer (Homo sapiens) (UniProt P16591). The conditions noted are these: at 0.1 µM.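 Also: reported figures are averaged percent inhibition of FER.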

Sequence of Receptor tyrosine-protein kinase erbB-2 (Homo sapiens) (P04626 whole entry): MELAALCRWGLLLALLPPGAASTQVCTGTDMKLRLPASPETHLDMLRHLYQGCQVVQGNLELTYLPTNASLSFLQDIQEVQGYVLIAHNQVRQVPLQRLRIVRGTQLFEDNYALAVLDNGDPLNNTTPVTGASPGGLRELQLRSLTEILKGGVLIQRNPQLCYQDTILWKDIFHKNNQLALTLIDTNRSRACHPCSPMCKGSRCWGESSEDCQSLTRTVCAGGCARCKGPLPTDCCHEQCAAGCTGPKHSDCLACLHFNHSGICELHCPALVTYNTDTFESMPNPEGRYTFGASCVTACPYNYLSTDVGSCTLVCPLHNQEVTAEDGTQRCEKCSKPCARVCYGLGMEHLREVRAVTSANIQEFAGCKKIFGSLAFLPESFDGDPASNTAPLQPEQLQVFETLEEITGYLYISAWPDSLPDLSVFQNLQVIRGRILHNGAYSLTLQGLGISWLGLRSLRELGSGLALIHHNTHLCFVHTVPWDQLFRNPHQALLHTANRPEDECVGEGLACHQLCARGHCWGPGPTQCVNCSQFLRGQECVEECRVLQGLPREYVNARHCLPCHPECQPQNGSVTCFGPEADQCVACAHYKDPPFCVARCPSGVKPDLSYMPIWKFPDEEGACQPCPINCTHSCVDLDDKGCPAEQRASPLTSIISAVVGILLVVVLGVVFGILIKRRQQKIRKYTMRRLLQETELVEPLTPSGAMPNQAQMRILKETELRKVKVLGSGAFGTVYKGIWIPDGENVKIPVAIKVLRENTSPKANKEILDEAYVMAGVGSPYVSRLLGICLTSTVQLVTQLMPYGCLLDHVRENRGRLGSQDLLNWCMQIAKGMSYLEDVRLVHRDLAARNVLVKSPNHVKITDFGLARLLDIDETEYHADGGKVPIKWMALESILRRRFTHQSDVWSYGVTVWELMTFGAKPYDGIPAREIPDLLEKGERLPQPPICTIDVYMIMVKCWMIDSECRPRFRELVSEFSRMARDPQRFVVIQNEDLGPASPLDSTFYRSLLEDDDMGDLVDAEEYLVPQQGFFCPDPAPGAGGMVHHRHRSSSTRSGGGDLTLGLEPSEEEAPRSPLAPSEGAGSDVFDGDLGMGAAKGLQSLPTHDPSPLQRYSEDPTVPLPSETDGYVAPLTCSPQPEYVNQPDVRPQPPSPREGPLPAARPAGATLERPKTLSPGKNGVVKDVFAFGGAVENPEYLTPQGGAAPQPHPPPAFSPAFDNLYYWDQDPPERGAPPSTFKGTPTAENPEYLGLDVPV
Sequence of Tyrosine-protein kinase Fer (Homo sapiens) (P16591 whole entry, looked up): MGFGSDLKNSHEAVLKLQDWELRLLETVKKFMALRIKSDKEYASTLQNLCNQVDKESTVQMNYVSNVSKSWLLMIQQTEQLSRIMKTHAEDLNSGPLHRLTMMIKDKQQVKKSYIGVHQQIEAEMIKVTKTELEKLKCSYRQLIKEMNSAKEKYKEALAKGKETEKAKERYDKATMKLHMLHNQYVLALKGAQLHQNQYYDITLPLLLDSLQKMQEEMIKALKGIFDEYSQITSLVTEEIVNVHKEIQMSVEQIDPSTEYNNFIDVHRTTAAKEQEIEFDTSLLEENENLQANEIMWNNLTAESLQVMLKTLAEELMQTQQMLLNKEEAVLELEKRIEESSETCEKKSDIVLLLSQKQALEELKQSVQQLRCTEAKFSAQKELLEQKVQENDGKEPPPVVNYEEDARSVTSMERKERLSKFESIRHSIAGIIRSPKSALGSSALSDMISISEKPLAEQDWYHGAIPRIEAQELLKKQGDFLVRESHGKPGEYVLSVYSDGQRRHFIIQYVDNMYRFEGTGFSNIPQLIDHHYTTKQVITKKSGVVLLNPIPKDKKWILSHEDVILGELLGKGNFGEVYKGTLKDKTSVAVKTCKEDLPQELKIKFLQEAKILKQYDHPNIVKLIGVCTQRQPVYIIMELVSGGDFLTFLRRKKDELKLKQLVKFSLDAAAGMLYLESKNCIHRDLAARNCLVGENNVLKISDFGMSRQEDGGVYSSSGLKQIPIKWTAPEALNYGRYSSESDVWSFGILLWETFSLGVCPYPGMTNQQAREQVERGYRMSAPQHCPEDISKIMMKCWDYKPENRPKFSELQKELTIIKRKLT

What is called inhibition is the relative decrease from the control value, in per cent. For `COc1c(C(N)=O)cc(-c2ccc(Cl)cc2)cc1-c1ccc(S(N)(=O)=O)cc1`, the inhibition in [1] turned out to be 8.13%; in [2], 1.93%; in assay [3], 4.65%; in assay [4], 5.71%; in assay [5], 3.61%; in assay [6], 1.74%. Also, the inhibition in assay [7] came out at 4.75%; in assay [8], 7.58%; in assay [9], 12.9%; in assay [10], 0.34%.

Turning to `COc1ccc2ncn(-c3cc(O[C@H](C)c4ccccc4C(F)(F)F)c(C(N)=O)s3)c2c1`, the inhibition was 1.95% in assay [1]; 1.32% in [2]; 0.52% in assay [3]; -1.21% in [4]; 1.77% in assay [5]; -0.36% in [6]. In addition, the inhibition is -1.72% in assay [7], 1.06% in assay [8], 3.12% in assay [9] and 1.06% in assay [10].

As for `CCN1CCC(C(=O)Nc2n[nH]c3nnc(-c4cccc(F)c4F)cc23)CC1`, the inhibition in assay [1] is 0.53%; in assay [2], 0.69%; in assay [3], 1.64%; in [4], 0.49%; in [5], -0.12%; in assay [6] it was 1.2%. Besides, the inhibition is 0.02% in [7], -0.85% in assay [8], 0.79% in [9] and -0.15% in assay [10].

For `FC(F)(F)CNc1nccc(-c2cnn3ncccc23)n1`, the inhibition in assay [1] came out at 4.55%; in assay [2], 4.36%; in [3] it was 3.96%; in [4], 0.32%; in assay [5], 1.93%; in [6] it was 4.52%. Besides, the inhibition in assay [7] amounted to 3.89%; in assay [8], 13.2%; in assay [9], 14%; in [10], 1.02%.

With `COc1cc(Nc2ncc(-c3ccccc3)o2)cc(OC)c1`, the inhibition amounted to 11.5% in [1]; 3.34% in [2]; 3.15% in [3]; 1.28% in [4]; 4.64% in [5]; 2.1% in assay [6]. Further, the inhibition in [7] stood at 3.72%; in assay [8], 9.38%; in assay [9] it was 14.6%; in [10] it was 0.58%.

As to `CC1=C(C(=O)Nc2ccc3[nH]ncc3c2)C(c2ccc(F)cc2)N=C(c2ccc(C(F)(F)F)nc2)N1` (stereo not given), the inhibition in assay [1] was 8.11%; in assay [2] it was 3.81%; in assay [3], 2.31%; in assay [4], 1.15%; in assay [5] it was 2.78%; in assay [6], 1.68%. Also, the inhibition in assay [7] was 3.01%; in [8], 7.98%; in [9], 11.7%; in assay [10], 0.93%.

Regarding `O=C(O[C@H]1CN[C@H](C#Cc2cc3ncnc(Nc4ccc5c(ccn5Cc5cc(F)ccc5F)c4)c3s2)C1)N1CCOCC1`, the inhibition in [1] was 4.17%; in assay [2], 6.61%; in assay [3] it was 5.15%; in assay [4] it was 2.46%; in [5], 3.04%; in assay [6], 9.01%. In addition, the inhibition in assay [7] was determined as 40.9%; in assay [8], 86.9%; in assay [9], 86.3%; in assay [10], 1.31%.

Consider `CN(c1ccc(NC(=O)NCCN2CCOCC2)cc1)c1ccnc(Nc2ccc(CS(C)(=O)=O)cc2)n1`, for which the inhibition in assay [1] was 17.1%; in assay [2], 3.86%; in assay [3] it was 4.14%; in assay [4] it was 2.27%; in assay [5], 3.53%; in [6] it was 1.62%. For the same compound, the inhibition was 4.12% in [7], 6.8% in assay [8], 4.94% in assay [9] and 3.77% in [10].

Regarding `N#Cc1ccc2c(-c3ccnc(NC4CC4)n3)c(-c3ccc(F)cc3)nn2c1`, the inhibition was 24.5% in assay [1]; 5.62% in assay [2]; 4.39% in assay [3]; -0.62% in assay [4]; 2.45% in assay [5]; 1.97% in assay [6]. Moreover, the inhibition in [7] is 5%; in assay [8], 5.5%; in [9] it was 13.4%; in assay [10], -2.41%.

In the case of `CS(=O)(=O)CCNCc1ccc(-c2ccc3ncnc(Nc4ccc(OCc5ccccc5)cc4)c3c2)o1`, the inhibition in [1] is 7.66%; in assay [2] it was 5.28%; in assay [3] it was 5.08%; in [4] it was 3.4%; in [5], 3%; in assay [6], 15.1%. For the same compound, the inhibition in assay [7] was found to be 73%; in assay [8], 84.6%; in [9], 96.6%; in assay [10], 1.45%.

For `CS(=O)(=O)CCNCc1ccoc1-c1ccc2ncnc(Nc3ccc(OCc4ccccc4)cc3)c2c1`, the inhibition in assay [1] was found to be 7.96%; in [2], 3.15%; in assay [3], 2.98%; in assay [4] it was 0.88%; in assay [5] it was 1.51%; in [6], 3.25%. Further, the inhibition was 50.9% in [7], 32.3% in assay [8], 79.9% in assay [9] and -0.1% in [10].

As to `NS(=O)(=O)c1ccc(N/N=C2\C(=O)Nc3cccc(CCc4ccncc4)c32)cc1`, the inhibition in assay [1] is 5.15%; in assay [2], 2.41%; in [3], 2.85%; in assay [4] it was 1.21%; in assay [5] it was 0.87%; in assay [6] it was -0.81%. For the same compound, the inhibition in [7] is 3.74%; in assay [8] it was 4.66%; in assay [9] it was 8.01%; in assay [10], 4.04%.

Take `NS(=O)(=O)c1cccc(N/C=C2\C(=O)Nc3ccccc32)c1`: the inhibition in assay [1] amounted to 10.8%; in [2], 5.46%; in [3] it was 2.58%; in assay [4] it was 4.23%; in assay [5] it was 3.73%; in assay [6], 1.3%. In addition, the inhibition is -0.02% in assay [7], 13.3% in assay [8], 14.6% in [9] and 3.91% in [10].

For the compound `Cc1ccc(-c2cc3c(NC(=O)C4CC4)ncnc3o2)cc1`, the inhibition in assay [1] turned out to be 36.6%; in assay [2], 5.13%; in assay [3], 1.62%; in assay [4], 3.05%; in assay [5], 12.9%; in assay [6], 0.91%. The inhibition in assay [7] was -0.45%; in [8], 9.66%; in assay [9], 11.1%; in [10] it was 8.51%.

Regarding `Cc1c2ccc(N(C)c3ccnc(Nc4cccc(S(N)(=O)=O)c4)n3)cc2nn1C`, the inhibition in assay [1] was 23.3%; in assay [2] it was 3.38%; in [3] it was 0.55%; in [4] it was 0.19%; in assay [5], 10.3%; in assay [6], 1.55%. Further, the inhibition is -3.44% in [7], 5.59% in assay [8], 12.1% in [9] and 25.1% in assay [10].
